Reference: PubChem BioAssay (EPA / NIEHS)
Results filed as inconclusive are left out. The source made the active and inactive calls. The calls were made as follows: active = hit-call score of the fitted dose curve at least 0.9, where 1 is the maximum; inconclusive = response in the unintended direction; inactive = score below 0.9.

Experiment: ATG_M_32_TRANS: Attagene TRANS-FACTORIAL HepG2 Assay for M32 Transcription Factor (Internal Marker) (AID 2282984)
Conditions: HepG2 Attagene TRANS M32 internal marker reporter
Description: ATG_TRANS is a cell-based, multiplexed-readout assay that uses HepG2, a human liver cell line, with measurements taken at 24 hours after chemical dosing in a 24-well plate.ATG_M_32_TRANS is one of 30 assay component(s) measured or calculated from the ATG_TRANS assay. It is designed to make measurements of mRNA induction, a form of inducible reporter, as detected with fluorescence intensity signals by Reverse transcription polymerase chain reaction (RT-PCR) and Capillary electrophoresis technology.Data from the assay component ATG_M_32_TRANS was analyzed into 1 assay endpoint. This assay endpoint, ATG_M_32_TRANS, was analyzed in the positive analysis fitting direction relative to DMSO as the negative control and baseline of activity. Using a type of inducible reporter, measures of mRNA for gain-of-signal activity can be used to understand the background control at the transcription factor-level as they relate to the gene . Furthermore, this assay endpoint can be referred to as a secondary readout, because this assay has produced multiple assay endpoints where this one serves a background control function. To generalize the intended target to other relatable targets, this assay endpoint is annotated to the background measurement intended target family, where the subfamily is internal marker.
Human liver HepG2 cells are transiently transfected with multiple reporter transcription units (MRTUs) in 6-well plates using FuGene 6 reagent (Roche; 3 ml FuGene/1 mg DNA). The MRTU constructs are regulated by a cis-regulating element (promoter). […] A major difference between the CIS and TRANS system is that in CIS activities of endogenous TFs are measured, whereas the TRANS assay evaluates changes in activities of exogenous, chimeric NR-Gal4 proteins. […] At the end of 24 hour incubation, total RNA was isolated using TriZol reagent (Invitrogen). The isolated RNA is then reverse-transcribed using oligo(dT) primer and Mo-MLV reverse transcriptase (Invitrogen) with DNAse I (Ambion) treatment for 30 min. The one-tenth of the produced cDNA was amplified by PCR using Taq DNA polymerase (Invitrogen) and two reporter sequence-specific primers. The PCR products were fluorescently labeled by primer extension with 6-arboxyfluorescein (6-FAM) 5'-labeled reporter sequence-specific primer (2 min at 95 C, 20 s at 68 C and 10 min at 72 C) and these products were digested with 5U of HpaI (New England Biolabs) for 2h at 37 C. The fragments were purified using Qiaquick PCR columns (Qiagen), analyzed on an ABI 3130xL genetic analyzer (Applied Biosystems) with peak positions identified by using a set of X-rhodamine (ROX)-labeled MapMarker1000 molecular weight standards (BioVentures). The raw capillary electrophoresis data was processed using Attagraph software (Attagene).

Row | SMILES | outcome
1 | CC(Cl)COP(=O)(OCC(C)Cl)OCC(C)Cl (stereo not given) | inactive
2 | O=C(O)c1ccc2c(c1)C(=O)OC2=O | inactive
3 | CC(C=O)c1ccccc1 (stereo not given) | inactive
4 | Nc1ccc(Cl)c(N)c1 | inactive
5 | CCCCCCCCCCCCCCCCCCOS(=O)(=O)O | inactive
6 | CC(C)=CCl | inactive
7 | CC1=NN(c2ccc(S(=O)(=O)O)cc2)C(=O)C1N=Nc1ccccc1 (stereo not given) | inactive
8 | CC(C)(C)C1CCC(=O)CC1 | inactive
9 | Nc1ccc(C(=O)OCCCOC(=O)c2ccc(N)cc2)cc1 | inactive
10 | CC1(C)[C@@H]2CC[C@@]1(C)C(=O)C2 | inactive
11 | CC1=CCC(C(C)C)C=C1 (stereo not given) | inactive
12 | C=CCNCC=C | inactive
13 | CCCCCC[C@@H](O)C/C=C\CCCCCCCC(=O)OCC(O)CO (stereo not given in full) | inactive
14 | C=CC(=O)OCCCCCCOC(=O)C=C | inactive
15 | CO[Si](CCCS)(OC)OC | inactive
16 | O=C(O)/C=C/c1ccccc1 | inactive
17 | O=C(OCCc1ccccc1)c1ccccc1 | inactive
18 | C1CNCCN1 | inactive
19 | C=C(C)C1CC=C(C)CC1 (stereo not given) | inactive
20 | N#CC1(N)CCCCC1 | inactive

Row | SMILES | outcome
21 | CC1C(C)(C)C2=C(C(=O)CCC2)C1(C)C (stereo not given) | inactive
22 | O=C1CCCCCCCCCCC1 | inactive
23 | C=CC(C)(O)CC/C=C(\C)CC (stereo not given) | inactive
24 | CC(C)CO | inactive
25 | c1ccc2c(c1)[nH]c1ccccc12 | inactive
26 | C=C(C)C(=O)OCCOC(=O)C(=C)C | inactive
27 | NC(=O)Nc1ccccc1 | inactive
28 | Fc1ccc(Br)cc1 | inactive
29 | CC1=CCC2CC1C2(C)C (stereo not given) | inactive
30 | COC(=O)CC(C)CCC=C(C)C (stereo not given) | inactive
31 | CCCCCCOc1ccc(N)cc1 | inactive
32 | CCCCCC1=CCCC1=O | inactive
33 | COC(C=C(C)CCC=C(C)C)OC | inactive
34 | CCCCCCCCCCCCC | inactive
35 | CC(=O)C(C)C | inactive
36 | CCc1cccc(C)c1N(C(=O)CS(=O)(=O)O)C(C)COC (stereo not given) | inactive
37 | Clc1cc(Cl)c(Cl)c(Cl)c1Cl | inactive
38 | CCOc1ccc(NC(N)=O)cc1 | inactive
39 | Cc1cc(=O)[nH]c(=O)[nH]1 | inactive
40 | CCc1occc(=O)c1O | inactive
